The record followed here is PubChem BioAssay (EPA / NIEHS).

Calls of active or inactive are those of the source. Rule for the calls: active = hit-call score of the fitted dose curve at least 0.9, where 1 is the maximum; inactive = score below 0.9.

For orientation: AC50 means the midpoint of the concentration-response curve, whichever way the signal moves.

A short description of assay [1]: ATG_GLI_CIS: Attagene CIS-FACTORIAL HepG2 Assay for human Zinc Finger Protein GLI1 (AID 2282945). The following applies: HepG2, Attagene cis-factorial reporter mRNA, GLI element; actives raise or lower the signal. The procedure, abridged: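 Transiently transfected HepG2 cells report endogenous transcription factor activity via cis-element-driven reporter units. After 24 h compound exposure, reporter mRNA was measured by RT-PCR with capillary electrophoresis; bidirectional fitting against DMSO baseline.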

Assay [2] in a line: ATG_GRE_CIS: Attagene CIS-FACTORIAL HepG2 Assay for human Glucocorticoid Response Elements (GRE) (AID 2282947). The following applies: HepG2 GRE cis-reporter, Attagene multiplex mRNA; actives raise or lower the signal. The gist of the method:
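Endogenous transcription factor activity is read through cis-element reporter constructs transiently transfected into HepG2 cells. After 24 h treatment, labelled RT-PCR products are resolved by capillary electrophoresis; DMSO sets baseline for bidirectional curve fitting.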

A short description of assay [3]: ATG_ISRE_CIS: Attagene CIS-FACTORIAL HepG2 Assay for human Interferon Regulatory Factor 1 (IRF1) binding to an Interferon-Stimulated Response Element (ISRE) (AID 2282948). The conditions noted are these: HepG2 ISRE cis-reporter (Attagene), mRNA transcription readout; actives raise or lower the signal. The gist of the method: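 Transfected HepG2 (multiple reporter transcription units, cis elements) dosed 24 h. RNA → oligo(dT) RT → PCR → 6-FAM primer extension → HpaI → CE. DMSO = negative control/baseline.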

The nature of assay [4]: ATG_M_32_CIS: Attagene CIS-FACTORIAL HepG2 Assay for M32 Transcription Factor (Internal Marker) (AID 2282949).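 Note: background control marker of the multiplexed CIS panel rather than a real target.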 The conditions noted are these: HepG2 Attagene cis-factorial M32 reporter, mRNA; actives raise or lower the signal. The procedure, abridged:
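Internal background marker read-out: RT-PCR/capillary electrophoresis fluorescence of reporter transcripts from transiently transfected HepG2 cells after 24 h chemical exposure. Activity fitted bidirectionally relative to DMSO negative control.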

Assay [5] in a line: ATG_M_06_CIS: Attagene CIS-FACTORIAL HepG2 Assay for M06 Transcription Factor (Internal Marker) (AID 2282950). The conditions noted are these: HepG2 Attagene CIS-FACTORIAL M06 internal marker reporter; actives raise or lower the signal. The gist of the method: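 Read-out is fluorescence of labelled reporter cDNA fragments resolved by capillary electrophoresis after RT-PCR. Cells: HepG2 carrying transfected cis-promoter reporter units, treated 24 h. Gain or loss of signal fitted relative to DMSO.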

The target of assay [6] is Hypoxia-inducible factor 1-alpha (Homo sapiens) (UniProt Q16665). The assay is described as follows: ATG_HIF1a_CIS: Attagene CIS-FACTORIAL HepG2 Assay for human Hypoxia Inducible Factor 1 (HIF1A) (AID 2282951). The following applies: HepG2 Attagene cis-factorial HIF1a reporter transcription; actives raise or lower the signal. The gist of the method: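 In this multiplexed cell assay, HepG2 cells bearing transfected cis reporters are dosed for 24 h and reporter mRNA is read by RT-PCR plus capillary electrophoresis; signal increases and decreases are both scored against DMSO.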

For assay [7], the target named is Hepatocyte nuclear factor 6 (Homo sapiens) (UniProt Q9UBC0). The assay is described as follows: ATG_HNF6_CIS: Attagene CIS-FACTORIAL HepG2 Assay for human Hepatocyte Nuclear Factor 6 (HNF6) (AID 2282952). The conditions noted are these: HepG2 Attagene cis-factorial HNF6 reporter transcription; actives raise or lower the signal. The gist of the method: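 HepG2 cells transiently transfected with cis-element-driven multiple reporter transcription units, dosed 24 h; reporter mRNA quantified by RT-PCR, FAM primer extension, HpaI digestion and capillary electrophoresis; bidirectional fit versus DMSO baseline.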

For assay [8], the target named is Heat shock factor protein 1 (Homo sapiens) (UniProt Q00613). The assay is described as follows: ATG_HSE_CIS: Attagene CIS-FACTORIAL HepG2 Assay for human Heat Shock Transcription Factor 1 (HSE) (AID 2282953). The conditions noted are these: HepG2 HSE cis-reporter, Attagene RNA transcription; actives raise or lower the signal. The gist of the method:
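HepG2, transient MRTU transfection, cis-promoter reporters (endogenous TF activity). 24 h compound. RNA → oligo(dT) RT → PCR → 6-FAM primer extension → HpaI cut → CE. Bidirectional fit vs DMSO.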

Assay [9] in a line: ATG_MRE_CIS: Attagene CIS-FACTORIAL HepG2 Assay for human Metal Responsive Element (MRE) (AID 2282954). The following applies: HepG2 MRE cis-reporter transcription, Attagene multiplex; actives raise or lower the signal. The procedure, abridged: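 Fluorescent reporter fragments separated by capillary electrophoresis give mRNA induction for the MRE unit after 24 h treatment of transfected HepG2 cells. Endogenous transcription-factor activity is read; DMSO serves as negative control and baseline.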

Assay [10] deals with Paired box protein Pax-6 (Homo sapiens) (UniProt P26367). The assay is described as follows: ATG_Pax6_CIS: Attagene CIS-FACTORIAL HepG2 Assay for human Paired Box 6 (PAX6) (AID 2282956). The conditions noted are these: HepG2 CIS-FACTORIAL PAX6 reporter transcription, RNA readout; actives raise or lower the signal. The procedure, abridged: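 Transient MRTU transfection of HepG2 → compound exposure 24 h → TriZol RNA, oligo(dT) RT → PCR, 6-FAM primer extension, HpaI cut → capillary electrophoresis; activity fitted both directions against DMSO.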

The nature of assay [11]: ATG_RORE_CIS: Attagene CIS-FACTORIAL HepG2 Assay for human RAR-related Orphan Receptor Element (RORE) (AID 2282959). The following applies: HepG2 Attagene cis-factorial RORE reporter, mRNA; actives raise or lower the signal. The procedure, abridged:
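Fluorescence intensity of reporter-specific cDNA fragments, separated by capillary electrophoresis, gives the signal. Source: HepG2 liver cells transiently transfected with cis-element reporters and exposed 24 h; DMSO-normalized bidirectional fit.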

A short description of assay [12]: ATG_Sox_CIS: Attagene CIS-FACTORIAL HepG2 Assay for human SRY-box transcription factor (SOX) (AID 2282960). The following applies: HepG2 Attagene cis-factorial SOX reporter, mRNA; actives raise or lower the signal. The procedure, abridged:
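After 24 h of chemical treatment, transfected HepG2 reporter cells are lysed for total RNA. Transcript levels come from RT-PCR with labelled primer extension and capillary electrophoresis, analysed bidirectionally versus DMSO.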

In assay [13] the target is Transcription factor Sp1 (Homo sapiens) (UniProt P08047). Description: ATG_Sp1_CIS: Attagene CIS-FACTORIAL HepG2 Assay for human Specificity Protein 1 (Sp1) (AID 2282961). The following applies: HepG2 Sp1 cis-reporter transcription, actives raise or lower the signal. The procedure, abridged: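 Sp1-driven reporter mRNA, read as capillary electrophoresis fluorescence after RT-PCR, in transiently transfected HepG2 cells dosed for 24 h; signal change in either direction relative to DMSO.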

Assay [14] in a line: ATG_SREBP_CIS: Attagene CIS-FACTORIAL HepG2 Assay for human Sterol Regulatory Element Binding (SREBP) (AID 2282962). The conditions noted are these: HepG2 Attagene cis-factorial SREBP reporter, mRNA; actives raise or lower the signal. The gist of the method:
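Transfected HepG2 (cis-regulated reporter library, endogenous TFs) → compound 24 h → total RNA → oligo(dT) RT → reporter-specific PCR → FAM primer extension, HpaI cut → CE fluorescence. Fit bidirectional vs DMSO.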

Assay [15] concerns the target Signal transducer and activator of transcription 3 (Homo sapiens) (UniProt P40763). Description: ATG_STAT3_CIS: Attagene CIS-FACTORIAL HepG2 Assay for human Signal Transducer and Activator of Transcription 3 (STAT3) (AID 2282963). The conditions noted are these: HepG2, Attagene cis-factorial STAT3 reporter transcription; actives raise or lower the signal. The gist of the method: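 Values derive from bidirectional fits relative to DMSO of reporter mRNA levels, measured by RT-PCR with capillary electrophoresis, in HepG2 cells carrying transiently transfected cis-regulated reporter units and exposed 24 h.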

A short description of assay [16]: ATG_TA_CIS: Attagene CIS-FACTORIAL HepG2 Assay for human TA Basal Promoter (AID 2282964). The conditions noted are these: HepG2 Attagene CIS-factorial TA basal promoter reporter; actives raise or lower the signal. The procedure, abridged:
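Read-out: fluorescent reporter-transcript fragments resolved by capillary electrophoresis after RT-PCR and HpaI digestion. Source: HepG2 cells carrying transiently transfected multi-reporter cis constructs, treated 24 h. Endpoint fitted bidirectionally relative to DMSO.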

Assay [17] can be described thus: ATG_PBREM_CIS: Attagene CIS-FACTORIAL HepG2 Assay for human Phenobarbital-responsive Enhancer Module (PBREM) (AID 2282955). The conditions noted are these: HepG2 PBREM cis-reporter, Attagene multiplexed transcription; actives raise or lower the signal. The gist of the method: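 After a 24 h incubation with test chemical, transfected HepG2 cells yield total RNA; reporter-specific RT-PCR products are fluorescently labelled, HpaI-digested and resolved by capillary electrophoresis against ROX size standards.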

The nature of assay [18]: ATG_PXRE_CIS: Attagene CIS-FACTORIAL HepG2 Assay for human Pregnane X Receptor Element (PXRE) (AID 2282957). The conditions noted are these: HepG2 Attagene CIS-FACTORIAL PXRE reporter, mRNA; actives raise or lower the signal. The procedure, abridged:
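HepG2 cells transiently transfected with cis-regulated multiple reporter transcription units; endogenous factor activity measured as reporter mRNA 24 h after dosing. RT-PCR, fluorescent primer extension, HpaI digestion, capillary electrophoresis; bidirectional fit versus DMSO baseline.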

Assay [19] can be described thus: ATG_PPRE_CIS: Attagene CIS-FACTORIAL HepG2 Assay for human Peroxisome Proliferator-activated Response Element (PPRE) (AID 2282958). The conditions noted are these: HepG2 PPRE cis-element reporter, Attagene transcription factor profiling; actives raise or lower the signal. The gist of the method: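 Multiplexed reporter transcription units under cis-regulatory promoters were transfected into HepG2 cells to capture endogenous factor activity. A 24 h incubation preceded RNA isolation and fluorescent RT-PCR fragment analysis.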

Chain of Signal transducer and activator of transcription 3 (Homo sapiens) (P40763 whole entry, looked up): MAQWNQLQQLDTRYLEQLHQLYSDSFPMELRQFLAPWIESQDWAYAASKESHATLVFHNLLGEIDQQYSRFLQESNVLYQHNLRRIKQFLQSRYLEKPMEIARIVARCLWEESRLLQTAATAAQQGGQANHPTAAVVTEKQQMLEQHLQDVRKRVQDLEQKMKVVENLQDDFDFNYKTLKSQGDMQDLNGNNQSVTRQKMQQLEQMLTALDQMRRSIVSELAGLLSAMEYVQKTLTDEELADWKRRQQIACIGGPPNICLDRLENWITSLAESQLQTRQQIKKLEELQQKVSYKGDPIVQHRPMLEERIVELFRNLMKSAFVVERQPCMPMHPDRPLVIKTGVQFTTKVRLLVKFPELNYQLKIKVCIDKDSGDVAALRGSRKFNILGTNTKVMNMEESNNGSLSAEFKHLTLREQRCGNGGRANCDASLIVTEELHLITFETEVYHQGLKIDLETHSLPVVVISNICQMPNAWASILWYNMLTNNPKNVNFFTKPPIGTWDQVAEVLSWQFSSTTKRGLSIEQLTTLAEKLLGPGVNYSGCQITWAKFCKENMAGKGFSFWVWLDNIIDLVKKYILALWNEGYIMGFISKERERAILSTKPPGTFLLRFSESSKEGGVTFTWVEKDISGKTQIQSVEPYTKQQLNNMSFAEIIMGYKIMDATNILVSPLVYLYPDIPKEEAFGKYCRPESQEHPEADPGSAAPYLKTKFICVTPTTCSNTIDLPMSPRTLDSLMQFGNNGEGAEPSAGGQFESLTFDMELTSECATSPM
Chain of Heat shock factor protein 1 (Homo sapiens) (Q00613 whole entry, looked up): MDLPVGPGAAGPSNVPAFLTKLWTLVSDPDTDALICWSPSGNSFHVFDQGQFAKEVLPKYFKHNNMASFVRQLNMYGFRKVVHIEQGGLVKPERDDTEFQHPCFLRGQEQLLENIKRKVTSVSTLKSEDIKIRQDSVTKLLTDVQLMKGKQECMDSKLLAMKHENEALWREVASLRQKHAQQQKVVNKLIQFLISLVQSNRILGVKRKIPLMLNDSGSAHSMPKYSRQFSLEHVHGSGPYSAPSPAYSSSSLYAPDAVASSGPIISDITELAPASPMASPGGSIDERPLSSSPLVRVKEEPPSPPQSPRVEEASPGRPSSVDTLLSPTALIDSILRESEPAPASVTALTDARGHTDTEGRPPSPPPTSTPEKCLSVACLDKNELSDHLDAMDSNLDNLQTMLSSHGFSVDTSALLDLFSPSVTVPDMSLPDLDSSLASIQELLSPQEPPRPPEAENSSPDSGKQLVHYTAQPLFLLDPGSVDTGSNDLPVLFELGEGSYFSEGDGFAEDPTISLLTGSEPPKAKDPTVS
Chain of Hypoxia-inducible factor 1-alpha (Homo sapiens) (Q16665 whole entry, looked up): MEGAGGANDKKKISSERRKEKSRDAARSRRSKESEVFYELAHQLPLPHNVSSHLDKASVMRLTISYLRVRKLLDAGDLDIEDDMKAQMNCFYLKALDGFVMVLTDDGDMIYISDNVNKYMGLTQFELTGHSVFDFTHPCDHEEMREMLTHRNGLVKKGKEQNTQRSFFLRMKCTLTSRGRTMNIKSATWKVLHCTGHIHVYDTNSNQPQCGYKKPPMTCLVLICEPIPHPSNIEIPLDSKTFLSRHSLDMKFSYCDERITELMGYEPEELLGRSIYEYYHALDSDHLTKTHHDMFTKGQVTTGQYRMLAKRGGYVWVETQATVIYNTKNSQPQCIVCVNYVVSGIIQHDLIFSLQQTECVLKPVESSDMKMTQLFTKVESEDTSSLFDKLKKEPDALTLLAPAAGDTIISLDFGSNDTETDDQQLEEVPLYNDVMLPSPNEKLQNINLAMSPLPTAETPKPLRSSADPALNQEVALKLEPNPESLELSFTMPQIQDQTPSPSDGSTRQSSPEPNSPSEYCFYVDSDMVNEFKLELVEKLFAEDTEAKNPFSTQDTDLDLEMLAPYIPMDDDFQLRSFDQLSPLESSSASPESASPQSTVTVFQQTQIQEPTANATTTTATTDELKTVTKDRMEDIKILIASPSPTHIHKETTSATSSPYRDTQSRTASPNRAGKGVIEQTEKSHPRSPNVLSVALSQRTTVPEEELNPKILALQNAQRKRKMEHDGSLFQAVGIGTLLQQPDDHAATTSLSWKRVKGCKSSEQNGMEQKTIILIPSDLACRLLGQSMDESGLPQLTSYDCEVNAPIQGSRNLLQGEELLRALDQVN
Chain of Hepatocyte nuclear factor 6 (Homo sapiens) (Q9UBC0 whole entry, looked up): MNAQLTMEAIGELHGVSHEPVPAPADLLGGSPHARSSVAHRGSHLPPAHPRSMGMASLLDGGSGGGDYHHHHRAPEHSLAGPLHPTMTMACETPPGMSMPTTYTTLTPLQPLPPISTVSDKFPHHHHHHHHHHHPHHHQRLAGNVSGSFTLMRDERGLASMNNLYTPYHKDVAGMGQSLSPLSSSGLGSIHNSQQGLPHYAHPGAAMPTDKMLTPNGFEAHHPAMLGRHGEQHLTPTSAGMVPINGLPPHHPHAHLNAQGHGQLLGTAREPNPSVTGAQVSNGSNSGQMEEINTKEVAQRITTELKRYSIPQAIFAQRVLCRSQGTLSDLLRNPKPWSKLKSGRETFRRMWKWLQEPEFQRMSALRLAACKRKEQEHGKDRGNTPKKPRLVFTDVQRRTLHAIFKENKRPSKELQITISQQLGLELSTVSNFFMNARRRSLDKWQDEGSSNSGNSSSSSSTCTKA
Chain of Transcription factor Sp1 (Homo sapiens) (P08047 whole entry, looked up): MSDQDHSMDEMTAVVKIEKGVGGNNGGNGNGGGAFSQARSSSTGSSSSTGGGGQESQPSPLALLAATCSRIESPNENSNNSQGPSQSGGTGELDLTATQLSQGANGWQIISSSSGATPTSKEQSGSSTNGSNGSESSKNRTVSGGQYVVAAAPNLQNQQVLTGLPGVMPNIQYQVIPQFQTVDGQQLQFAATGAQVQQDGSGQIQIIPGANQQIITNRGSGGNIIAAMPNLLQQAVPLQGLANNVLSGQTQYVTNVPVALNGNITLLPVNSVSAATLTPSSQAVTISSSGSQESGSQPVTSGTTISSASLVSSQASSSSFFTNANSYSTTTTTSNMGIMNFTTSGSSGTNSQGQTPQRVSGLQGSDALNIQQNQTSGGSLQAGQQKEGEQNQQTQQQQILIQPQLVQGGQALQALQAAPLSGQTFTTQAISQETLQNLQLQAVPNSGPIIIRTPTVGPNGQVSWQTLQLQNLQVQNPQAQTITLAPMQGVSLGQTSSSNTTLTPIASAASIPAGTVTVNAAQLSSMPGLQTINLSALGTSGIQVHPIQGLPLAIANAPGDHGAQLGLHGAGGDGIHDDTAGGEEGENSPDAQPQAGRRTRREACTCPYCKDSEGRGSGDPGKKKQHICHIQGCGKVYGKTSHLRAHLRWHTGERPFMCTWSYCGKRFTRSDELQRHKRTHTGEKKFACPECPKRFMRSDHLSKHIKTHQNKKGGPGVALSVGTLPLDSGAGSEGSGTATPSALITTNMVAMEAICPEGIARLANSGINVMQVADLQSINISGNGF
Chain of Paired box protein Pax-6 (Homo sapiens) (P26367 whole entry, looked up): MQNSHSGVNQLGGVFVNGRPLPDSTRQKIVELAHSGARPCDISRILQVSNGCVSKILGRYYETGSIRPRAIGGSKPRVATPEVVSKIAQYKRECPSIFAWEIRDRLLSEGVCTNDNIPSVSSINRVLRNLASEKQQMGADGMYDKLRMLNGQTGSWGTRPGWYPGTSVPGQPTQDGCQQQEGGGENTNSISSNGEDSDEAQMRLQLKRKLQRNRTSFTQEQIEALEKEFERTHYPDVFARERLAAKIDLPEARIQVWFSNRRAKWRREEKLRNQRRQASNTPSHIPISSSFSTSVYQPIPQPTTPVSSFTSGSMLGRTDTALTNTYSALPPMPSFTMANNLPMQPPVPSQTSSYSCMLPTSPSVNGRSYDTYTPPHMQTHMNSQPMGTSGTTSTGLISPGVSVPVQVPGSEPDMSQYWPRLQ

`CCCCCCCCCCCC(=O)N(C)CC(=O)O`: the compound was called inactive in [1], in assay [2], in assay [3], in assay [4], in [5] and in [6]. The outcome in [7], in assay [8], in assay [9], in assay [10], in assay [12] and in assay [13] was inactive. Further, the compound was classed as inactive in [14], in assay [15] and in assay [16]. Also, in assay [11], the AC50 was 19.6 µM (active).
`Cc1cccc(C(C)(C)C)c1O`: the result in assay [1], in assay [2], in assay [3], in assay [4], in [5] and in [7] was inactive. Moreover, the call in assay [8], in assay [9], in assay [10], in assay [11], in assay [12] and in assay [13] was inactive. The result in assay [15] was inactive. Further, the AC50 in [17] is 16.8 µM (active); in assay [18] it was 4.59 µM (active).
Turning to `O=C(Nc1ccccc1)c1cc(Cl)ccc1O`, the call in [1], in assay [2], in assay [3], in assay [4], in assay [5] and in assay [6] was inactive. For the same compound, the compound was classed as inactive in assay [7], in assay [12], in assay [15] and in assay [16]. The AC50 was 2.93 µM (active) in assay [8]; 25.6 µM (active) in assay [18]; 15.5 µM (active) in assay [11]; 3.65 µM (active) in assay [13]; 5.55 µM (active) in [14].
For the compound `CCCCCCCC(=O)OCC(COC(=O)CCCCCCC)OC(=O)CCCCCCC`, the compound was classed as inactive in assay [1], in assay [2], in [3], in assay [4], in assay [5] and in assay [6]. Moreover, the compound was called inactive in [7], in [8], in assay [9], in assay [18], in assay [11] and in [12]. In addition, the compound was classed as inactive in assay [13], in assay [14], in [15] and in assay [16].
With `O=S(=O)(O)c1ccc(Nc2nc(Nc3ccc(C=Cc4ccc(Nc5nc(Nc6ccc(S(=O)(=O)O)cc6)nc(N(CCO)CCO)n5)cc4S(=O)(=O)O)c(S(=O)(=O)O)c3)nc(N(CCO)CCO)n2)cc1`, the compound was classed as inactive in assay [1], in assay [2], in [3], in assay [4], in [5] and in [6]. For the same compound, the call in assay [7], in assay [10], in [19], in assay [11], in [13] and in [15] was inactive. Moreover, in [16], the result was inactive. For the same compound, the AC50 in [18] was 21.2 µM (active).
